Here are results for 22 compounds from PubChem BioAssay (NCATS).

Holding throughout (assay): Cytotoxic Profiling of Annotated Libraries Using Quantitative High-Throughput Screening (AID 1296008); also: nearly all actives have a fitted effect of over 60% in size
What all share (conditions): Five cell lines viability, CellTiter-Glo ATP luminescence, 48-72 h; max response: active compounds read low

For experiment [1], the system named is CRL-7250. The essentials:
(§1)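 Cytotoxicity was measured as CellTiter-Glo ATP luminescence, read after 10 min at room temperature. Compound treatment of the cells lasted 48 or 72 hr at 37 degrees Celsius in a qHTS format.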

Experiment [2] deals with HEK293. The method, boiled down:
as §1

In experiment [3] the test system is HaCat. The essentials:
as §1

Experiment [4] deals with NIH3T3. The method, boiled down: as §1

Each structure is given as a SMILES string. Records with an inconclusive call do not appear. Unmarked numbers belong to inactive results. Active and inactive are the calls of the source. Calls follow the shape of the dose curve; as a rule, active = well fitted inhibition curve with a large enough effect; inconclusive = small, poorly fitted or top-dose-only effect; inactive = flat fitted curve, though single readings scatter.
% is scaled to controls: 0 for no effect and ±100 for the full control effect; potency is read from the fitted curve at half-maximal effect.

As to `CC(C)C[C@@H]1NC(=O)[C@@H](Cc2ccccc2)NC(=O)C(CCCCCC(=O)C2CO2)NC(=O)[C@@H]2CCCCN2C1=O` (stereo partly specified), the Potency was 3.55 µM (active) in experiment [1], 2.82 µM (active) in experiment [2] and 3.17 µM (active) in experiment [3].
Consider `COc1ccc([C@H]2Cc3cccc(O)c3C(=O)O2)cc1OC`, for which the max response in experiment [1] is -21.6%.
Take `CC[C@@H](C)Nc1cc(C(=O)NC2CC3CC[C@@H](C2)N3c2ccc(C(=O)C3CC3)cn2)c(C)cc1C(N)=O` (stereo partly specified): the Potency in experiment [1] was 0.231 µM (active); in experiment [2], 0.0517 µM (active); in experiment [3], 0.092 µM (active).
With `COc1cc2c(cc1OC(C)C)[C@H](c1ccc(Cl)cc1)N(c1ccc(N(C)CC3CCC(N4CCN(C)C(=O)C4)CC3)cc1)C(=O)C2` (stereo partly specified), the Potency in experiment [1] is 18.4 µM (active). In addition, the max response in experiment [2] was -97.2%.
Take `CCCCNc1ncc(-c2ccc(CN3CCOCC3)cn2)c(NC2CCC(O)CC2)n1` (stereo unspecified): the figures for the max response in experiment [1] and in experiment [2] were -14.5% and -11.5%, respectively.
Regarding `C=C1CC[C@@H]2[C@](C)(CO)[C@H](O)CC[C@@]2(C)[C@@H]1C/C=C1/C(=O)OCC1O` (stereo partly specified), the results for the Potency in experiment [1] and in experiment [2] were 18.4 µM (active) and 7.31 µM (active), respectively. In experiment [3], the max response is -10.5%.
For the compound `CN(C)CCOC(C)(c1ccccc1)c1ccc(Cl)cc1` (stereo unspecified), the Potency in experiment [1] is 25.9 µM (active); in experiment [2], 20.6 µM (active).
With `CN1CCN(Cc2ccc(NC(=O)Cc3ccc(Oc4cc(NC(=O)C5CC5)ncn4)cc3)cc2C(F)(F)F)CC1`, the Potency in experiment [1] was 5.8 µM (active). Further, the results for the max response in experiment [2] and in experiment [3] were -105% and -122%, respectively.
Regarding `Nc1nc(NC2CC2)cc(-c2cccc(Cl)c2Cl)n1`, in experiment [1], the max response is -27.4%. In addition, the Potency in experiment [2] was 18.4 µM (active).
With `CC(C)S(=O)(=O)NC[C@H](C)c1ccc(-c2ccc(CCNS(C)(=O)=O)cc2)cc1`, the Potency in experiment [1] is 4.61 µM (active); in experiment [2], 5.8 µM (active). In addition, the max response in experiment [3] was 2.78%.
With `FC(F)(F)c1ccc(/C=C/c2nc(COc3ccc(CCCCn4ccnn4)cc3)co2)cc1`, the Potency in experiment [1] is 0.0651 µM (active); in experiment [2], 0.0291 µM (active). The max response was -23.7% in experiment [3] and -18.7% in experiment [4].
Consider `Cc1sc2c(c1C)C(c1ccc(Cl)cc1)=N[C@H](CC(=O)NCCCCNC(=O)COc1cccc3c1C(=O)N([C@H]1CCC(=O)NC1=O)C3=O)c1nnc(C)n1-2`, for which the Potency in experiment [1] was 1.84 µM (active); in experiment [2] it was 2.59 µM (active). The max response was -67.4% in experiment [3] and -0.715% in experiment [4].
For `COC(=O)N1CCC(n2ncc3c(N4CCOCC4)nc(-c4ccc(NC(=O)NC5CC5)cc4)nc32)CC1`, the Potency in experiment [1] was 0.259 µM (active); in experiment [2], 0.291 µM (active); in experiment [3], 6.51 µM (active); in experiment [4], 0.651 µM (active).
For `CCCCNc1ncc(C(=O)NCc2ccc(-n3ccnc3)cc2)c(NC2CCC(O)CC2)n1` (stereo unspecified), the results for the Potency in experiment [1], in experiment [2] and in experiment [3] were 13 µM (active), 7.31 µM (active) and 23.1 µM (active), respectively.
Consider `CC(/C=C/C(=O)NO)=C\[C@@H](C)C(=O)c1ccc(N(C)C)cc1`, for which the Potency in experiment [1] is 2.91 µM (active); in experiment [2], 1.16 µM (active); in experiment [3], 0.92 µM (active); in experiment [4], 1.3 µM (active).
Turning to `CC1CC(=O)C2=C(C1)C1OC1C1(O)C2C(=O)c2cccc(O)c2C1O` (stereo unspecified), the max response in experiment [1] was -42.8%; in experiment [2], -91.9%; in experiment [3] it was -53.4%; in experiment [4] it was -27%.
For `CCCC1(CCC)CCC2(CCN(CCCN(CC)CC)C2)CC1`, the Potency is 4.11 µM (active) in experiment [1], 1.84 µM (active) in experiment [2], 4.61 µM (active) in experiment [3] and 3.66 µM (active) in experiment [4].
Consider `COc1cc(O)c2c(c1)C1OC1C[C@H](O)[C@H](O)C(=O)/C=C\C[C@H](C)OC2=O` (stereo partly specified), for which the Potency is 20.6 µM (active) in experiment [1], 3.66 µM (active) in experiment [2], 8.2 µM (active) in experiment [3] and 2.06 µM (active) in experiment [4].
Take `COC1=CC(=O)C[C@@H](C)[C@@]12Oc1c(Cl)c(OC)cc(OC)c1C2=O`: the max response in experiment [1] is -44.3%; in experiment [2] it was -102%; in experiment [3] it was -90.1%; in experiment [4] it was -50.9%.
On to `CN[C@@H]1[C@H](O[C@H]2[C@H](O[C@@H]3[C@@H](O)[C@H](O)[C@@H](N=C(N)N)[C@H](O)[C@H]3N=C(N)N)O[C@@H](C)[C@]2(O)CO)O[C@@H](CO)[C@H](O)[C@H]1O`, for which the max response in experiment [1] is 1.43%; in experiment [2] it was -16.2%; in experiment [3] it was -0.834%; in experiment [4] it was 3.49%.
For `COc1cc(N2CCC(N3CCN(C)CC3)CC2)ccc1Nc1ncc(Cl)c(Nc2ccccc2P(C)(C)=O)n1`, the Potency in experiment [1] was 2.06 µM (active); in experiment [2], 5.8 µM (active); in experiment [3], 1.84 µM (active); in experiment [4], 1.64 µM (active).
As to `C=C1C(=O)O[C@@H]2C3C(=C(C)[C@@H](O)[C@@H](OC(=O)/C(=C/C)COC(C)=O)[C@@H]12)C(=O)[C@H]1O[C@@]31C` (stereo partly specified), the Potency in experiment [1] was 6.32 µM (active); in experiment [2], 1 µM (active); in experiment [3] it was 3.17 µM (active); in experiment [4], 2.24 µM (active).
